# Bioassay records as filed in PubChem BioAssay.
# D3 antag = qHTS of D3 Dopamine Receptor Antagonist: qHTS. D3R cells, DiscoveRx beta-arrestin luminescence, antagonist mode; hits give low values. max response, negative = inhibition, %. 360,000 tested, 2.5% active; in the data active means max response below about -50%; inconclusive means no clear call, values can overlap the other calls; further: on the % scale 0 is the no-effect control and ±100 the full control effect
#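 Cells plated overnight at 1500 cells/well, then exposed to library compounds with dopamine controls for 90 minutes at 37 degrees C. DiscoveRx reagent added for 30–60 minutes at room temperature; luminescence read, quantitative HTS format.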
# GLP1R cytotox = qHTS of GLP-1 Receptor Inverse Agonists: Cytotox Screen. HEK293 cAMP-luciferase reporter cells, luminescence, 24 h. Potency, µM (series often up to 38.3 µM), without a hit: at the highest dose activity change, negative = inhibition, actives largely listed as inhibitors. 410,000 tested, 0.13% active. AID 624418, 2012;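 further: loss of luciferase light is scored as toxicity; potency means the concentration at half of the fitted maximal effect; on the % scale 0 is the no-effect control and ±100 the full control effect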
#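 1536-well qHTS counterscreen of the MLSMR; 200 cells/uL, 12 h pre-incubation, 23 nL cpd, 24 h at 37 deg C 5% CO2, luciferase detection reagent, 12 min RT, luminescence. Inhibition = undesired.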
# GLP1R ag = qHTS of GLP-1 Receptor Agonists | Glucagon-like peptide 1 receptor (Homo sapiens), P43220 | HEK293 GLP-1R CRE-luciferase, luminescence, 4-6 h; cells express a hypersensitive GLP-1R form | Potency, µM (titrated, usually from 45.6 µM), without a hit: at the highest dose activation, usual class: activators | 380,000 tested, 0.007% active; further: potency means the concentration at half of the fitted maximal effect; % of control where 0% means no effect
# Target sequence (P43220 whole entry, looked up): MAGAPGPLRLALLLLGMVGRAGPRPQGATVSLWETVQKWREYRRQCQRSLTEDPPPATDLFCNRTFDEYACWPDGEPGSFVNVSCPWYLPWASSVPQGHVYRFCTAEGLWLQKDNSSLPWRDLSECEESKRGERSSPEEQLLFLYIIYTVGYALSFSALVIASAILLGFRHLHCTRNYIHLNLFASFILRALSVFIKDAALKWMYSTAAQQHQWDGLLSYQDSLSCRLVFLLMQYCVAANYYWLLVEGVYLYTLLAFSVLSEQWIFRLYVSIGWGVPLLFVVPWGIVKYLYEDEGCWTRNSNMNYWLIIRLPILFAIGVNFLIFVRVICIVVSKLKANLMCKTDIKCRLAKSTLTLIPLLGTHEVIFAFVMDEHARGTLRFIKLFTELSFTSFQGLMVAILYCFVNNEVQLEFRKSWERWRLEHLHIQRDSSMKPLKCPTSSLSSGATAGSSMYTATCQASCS
# D3 ag = qHTS of D3 Dopamine Receptor Agonist: qHTS; D(3) dopamine receptor (Homo sapiens), P35462; 410,000 tested, 0.58% active; AID 652048, 2013; D3R DiscoveRx beta-arrestin cells, luminescence, 90 min; max activation, %; in the data active means max activation above about 30%; further: 0% is about no effect
#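 Cells at 1500/well, incubated overnight, then treated with pinned compounds (dopamine as control) for 90 min at 37 degrees C. DiscoveRx reagent added for 30 - 60 minutes at room temperature; luminescence read.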
# GLP-1R inv ag = qHTS of GLP-1 Receptor Inverse Agonists (Inhibition Mode); HEK293 GLP-1R CRE-luciferase, luminescence, 24 h; GLP-1R form is constitutively active; 410,000 tested, 1.6% active; Glucagon-like peptide 1 receptor (Homo sapiens), P43220; Potency, µM (highest dose often 38.3 µM), without a hit: top-dose activity change, negative = inhibition, usual class: inhibitors; AID 624417, 2012; further: potency means the concentration at half of the fitted maximal effect; on the % scale 0 is the no-effect control and ±100 the full control effect; nearly all actives have a fitted effect of over 55% in size
#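 Luminescence readout: a drop in cAMP-driven luciferase signal flags inverse agonism at a constitutively active GLP-1R stably expressed in HEK293. Compound exposure lasted 24 hr at 37 deg C, 5% CO2.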
# ClpP mod = qHTS Assay for Activators of ClpP; Potency, µM (titrated, usually from 57.5 µM), for the others: at the top dose activity change, negative = active; purified B. subtilis ClpP, FRET peptide cleavage, 20 min; AID 651965, 2013; 340,000 tested, 1.9% active; ATP-dependent Clp protease proteolytic subunit (Bacillus subtilis (strain 168)), P80244; active means well fitted falling curve with a large enough effect; inconclusive means small, poorly fitted or top-dose-only effect; inactive means no such curve, though single readings can be large or run the other way; further: potency means the concentration at half of the fitted maximal effect; the source files actives as falling curves though it sought activators and does not explain the sign; nearly all actives have a fitted effect of over 65% in size
# Target sequence (P80244 whole entry, looked up): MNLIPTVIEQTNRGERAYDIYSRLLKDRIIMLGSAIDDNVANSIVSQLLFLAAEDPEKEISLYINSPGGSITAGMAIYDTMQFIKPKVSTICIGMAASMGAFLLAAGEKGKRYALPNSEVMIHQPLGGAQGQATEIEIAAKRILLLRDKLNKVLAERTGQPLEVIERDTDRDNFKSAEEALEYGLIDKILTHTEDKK
#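 ClpP 10 microg/mL final, pH 8 Tris/KCl buffer with BSA, glycerol, Tween-20; compound pinned in; FRET-FV substrate; RT 20 min; Ex320/Em430; ΔFRET vs ADEP 5.8 microM, DMSO, no enzyme.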
# An asterisk follows results filed as active; ? = inconclusive; · = not tested or not shown; [ ] = dose if it differs, or a comment. Only some compounds are listed: those with a hit (about 5.7% of all), similar ones and a draw of the others. Unless noted, the call rests on the fitted dose curve; in most records, active means well fitted curve in the direction sought with a large enough effect; inconclusive means small, poorly fitted or top-dose-only effect, or another doubt; inactive means no such curve, though single readings can be large; an effect the other way counts as inactive or inconclusive.
SMILES,D3 antag,GLP1R cytotox,GLP1R ag,D3 ag,GLP-1R inv ag,ClpP mod
COC(=O)c1cc(=O)nc2sc3ccccc3n12,-51*,10%,-1%,0,17%,-9%
COCCCN1C(=O)C(CC(=O)NC2CCCCC2)CC(C(=O)N(C)C)=C1C (stereo not drawn),-5,-6%,-4%,-2,9%,1%
CC(C)N1CC=C2C(C#N)=C(N)C(C#N)(C#N)C(c3ccccc3)C2C1 (stereo not drawn),-77*,55%,-12%,0,-7%,?
CCOc1ccc2nc(NCCNC(=O)Nc3cccc(C)c3)c(C#N)cc2c1,5,294%,4%,4,?,16µM*
CC[C@]12C(=O)N(C)C[C@H]([C@@H]3C(=O)N(Cc4ccccc4)C(=O)[C@@H]31)N2C(=O)c1ccc(C(F)(F)F)cc1,?,?,6%,-17,12%,0%
Cc1ccc(-n2nnc(C(=O)Nc3cc(F)ccc3F)c2C)cc1F,·,-6%,·,5,26%,0%
O=c1c2ccccc2nc(-c2ccccc2)n1O,9,16%,-5%,4,-8%,-2%
O=C(NC1CCN(Cc2ccccc2)CC1)c1cccc(S(=O)(=O)Nc2ccc(Br)cc2)c1,-57*,-11%,-4%,-31,?,-1%
COc1ccc(-c2cn3nc(N4CCCC(C(=O)NCc5ccccc5OC)C4)sc3n2)cc1 (stereo not drawn),·,-4%,·,6,10%,1%
COc1ccc(O)c(C(=O)c2cnc3nc4ccccc4n3c2)c1,7,-6%,4%,5,-15%,28µM*
Nc1nc(-c2ccccc2)[nH]c(=O)c1N,-16,-6%[1.53 µM],-4%,-11,10%,28µM*
Cc1ccc(C)c(NC(=O)C2CCCN(c3nc4ccccc4s3)C2)c1 (stereo not drawn),·,1%,·,4,16%,0%
CCCCCOC(=O)CSc1ncnc2c1sc1nc(N3CCOCC3)c3c(c12)CCCC3,·,-1%,8%,4,8%,-7%
COc1ccc(OC)c(NC(=O)CN2C(=O)CC(C)Sc3ccccc32)c1 (stereo not drawn),·,1%,12%,5,19%,0%
COc1cc(NC(=O)CSCc2cnn(-c3ccccc3)c2-n2cccc2)cc(OC)c1,63,-17%,1%,2,3.2µM*,-1%
CC1=C(C(=O)N2CCCCCC2)CC(CC(=O)NCC2CCCCC2)C(=O)N1Cc1ccccc1 (stereo not drawn),0,-1%,13%,-5,-7%,0%
CCC1CCCCN1S(=O)(=O)c1ccc(NC(=O)c2cc(=O)c3c(C)cc(C)cc3o2)cc1 (stereo not drawn),·,-5%,·,3,-1%,-4%
Cc1cccc(C)c1Nc1c(-c2ccsc2)nc2cccc(C)n12,·,3%,·,4,1%,35µM*
COc1ccc(N2CC(O)(c3ccc(OC(F)F)cc3)[N+]3=C2CCCC3)cc1 (stereo not drawn),-50*,7%[7.66 µM],0%,-14,-10%[7.66 µM],0%
NC(=S)NNc1cccc(Cl)c1,10,-6%,1%,-1,1%,1%
Cc1cc(=O)n2c(C(=O)Nc3ccc(C)c(Cl)c3)c(C(=O)Nc3ccccc3)sc2n1,·,2%,·,5,0%,3%
CCCN(C)C[C@@H]1OCc2cnnn2CCCC(=O)N([C@H](C)CO)C[C@H]1C,-14,-3%,-5%,1,-8%,-1%
CC12CC(NC(=O)N1c1cccc(C(=O)NCc3ccc4c(c3)OCO4)c1)c1cc(Cl)ccc1O2 (stereo not drawn),?,?,-5%,-3,1.6µM*,-1%
Cc1ccc2oc(=O)c3cc(C(=O)Nc4ccc(F)cc4F)sc3c2c1,·,-12%,0%,5,6%,-2%
CC(C)Nc1cc(N2CCN(C3CCCCC3)CC2)c2noc3c2c1C(=O)c1ccccc1-3,·,-6%,·,-8,-4%,-1%
SMILES,D3 antag,GLP1R cytotox,GLP1R ag,D3 ag,GLP-1R inv ag,ClpP mod
CC1CCCN(CCCOc2ccc([N+](=O)[O-])cc2)C1 (stereo not drawn),-14,-14%,1%,-7,4%,7%
CC(COc1ccccc1)NC(C)C(O)c1ccc(O)cc1 (stereo not drawn),-87*,2%,47%,-71,21%,0%
Cc1c(C)c2c(cc(C)c3c(-c4ccc(Br)cc4)coc32)oc1=O,·,8%,·,0,4%,-8%
CCc1ccc2oc(-c3ccc(C)c(NC(=O)COc4ccc(Cl)cc4)c3)nc2c1,·,·,·,·,·,4%
C[C@@H]1CN([C@@H](C)CO)C(=O)c2cc(NC(=O)C3CC3)ccc2O[C@@H]1CN(C)Cc1ccc(Cl)c(Cl)c1,-7,-24%,-1%,-13,11µM*,-4%
COc1ccccc1C(=O)NCC(=O)N=Nc1c(O)n(C(C)C)c2ccccc12,-59*,-6%,20%,-15,4%,0%
O=C(CP(=O)(c1ccccc1)c1ccccc1)Nc1nc2ccc(Cl)cc2s1,-13,-1%,0%,-4,11µM*,0%
CCOC(=O)C1(C)/C(=N/Nc2ccccc2)C(=O)C(=O)N1c1ccccc1 (stereo not drawn),-58*,2%,-2%,-10,?,-2%
O=C(O)Cn1nnnc1SCC(=O)Nc1ccccc1F,12,9%,3%,-3,11%,-56%
Oc1ccc(C[C@H]2CNCCN2CCc2cccc3ccccc23)cc1,3,11%,9%,-12,?,-2%
COCCCNCCCCOc1cccc(Br)c1,-61*,2%,0%,-5,?,1%
C#CCC(Cc1cnc2nc(N)nc(N)c2n1)c1ccc(C(=O)N[C@@H](CCC(=O)O)C(=O)O)cc1 (stereo partly drawn),·,·,6%,7,·,·
Cc1ccc(C)c(N2CCN(C(=O)Cn3nc(Cc4cccnc4)c4ccccc4c3=O)CC2)c1,·,-7%,·,-5,-18%,-1%
CCc1ccc(NCc2cc3ccc(OC)cc3n(CC(=O)Nc3ccccc3OC)c2=O)cc1,·,-5%,8%,2,?,-5%
CC1(C)CC2CC(C)(CN2C(=O)c2cc(-c3ccc(F)cc3)on2)C1 (stereo not drawn),4,0%,7%,5,?,·
